Consider 35 molecules from PubChem BioAssay (Tox21).

Assay [1] is described as follows: A CellTox Green Cytotoxicity Assay to monitor cytotoxicity in HEK293 cells - 32 hour (AID 1224881). Note: nearly all actives have a fitted effect of over 40% in size. Note: potency is the fitted concentration of half-maximal effect. The gist of the method:
(§1)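 Cells (HEK293, 600/well) and dye reagent are dispensed together. After 5 h at 37 C, 23 nL compound is pinned in. Plates stay at 37 C for 40 h with fluorescence read at 0h, 8h, 16h, 24h, 32h and 40h.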

A short description of assay [2]: A CellTox Green Cytotoxicity Assay to monitor cytotoxicity in HepG2 cells - 0 hour (AID 1224882). Note: nearly all actives have a fitted effect of over 35% in size. Note: potency is the fitted concentration of half-maximal effect. The method in brief: (§2)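 Cells and non-lytic dye reagent are dispensed together (600 HepG2 cells/well) and incubated 5 h before DMSO compound transfer. Kinetic fluorescence is then recorded in the same wells during 40 h at 37 C.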
Assay [3] in a line: A CellTox Green Cytotoxicity Assay to monitor cytotoxicity in HepG2 cells - 32 hour (AID 1224883). Note: nearly all actives have a fitted effect of over 50% in size. Note: potency is the fitted concentration of half-maximal effect. The gist of the method: as §2
Assay [4] can be described thus: A CellTox Green Cytotoxicity Assay to monitor cytotoxicity in HEK293 cells - 8 hour (AID 1224884). Note: nearly all actives have a fitted effect of over 35% in size. Note: potency is the fitted concentration of half-maximal effect. The gist of the method:
as §1

Assay [5] in a line: qHTS RealTime-Glo MT Cell Viability Assay in HEK293 cells - 24 hour (AID 1224886). Note: nearly all actives have a fitted effect of over 50% in size. Note: potency is the fitted concentration of half-maximal effect. The method in brief: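 Quantitative high-throughput screen of the Tox21 10K library in HEK293: cells and RealTime-Glo reagents plated together, compound added at 5 h, luminescence monitored through 40 h at 37 C.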
A general note: Quantitative high-throughput screening tests each substance at several concentrations.

The nature of assay [6]: qHTS RealTime-Glo MT Cell Viability Assay in HEK293 cells - 8 hour (AID 1224887). Note: nearly all actives have a fitted effect of over 50% in size. Note: potency is the fitted concentration of half-maximal effect. The gist of the method:
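Real-time viability in HEK293: signal arises when living cells convert a prosubstrate for NanoLuc in the medium, so luminescence tracks viable cell number. Compound (23 nL, DMSO) added 5 h post-seeding; kinetic reads at 0–40 h, 37 C.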

Assay [7] is described as follows: A CellTox Green Cytotoxicity Assay to monitor cytotoxicity in HEK293 cells - 16 hour (AID 1224888). Note: nearly all actives have a fitted effect of over 35% in size. The method in brief: as §1
Assay [8] can be described thus: qHTS RealTime-Glo MT Cell Viability Assay in HepG2 cells - 0 hour (AID 1224889). Note: nearly all actives have a fitted effect of over 50% in size. The gist of the method: (§3)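 Compound treatment began 5 h after plating HepG2 cells (600/well) with NanoLuc luciferase and prosubstrate. Plates stayed at 37 C for 40 h; luminescence was captured at six time points, 0 h through 40 h.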
A short description of assay [9]: qHTS RealTime-Glo MT Cell Viability Assay in HepG2 cells - 16 hour (AID 1224885). Note: nearly all actives have a fitted effect of over 50% in size. The gist of the method: as §3

Several values for one entry are separate records, joined by “and”; a condition that tells them apart may be missing. Equal entries are not always repeated. Inconclusive results are not listed. Some structures have more than one record in an assay (separate samples or runs), and their calls can disagree. Activity calls are given as the source filed them. Calls come from the whole dose curve; as a rule, active = well fitted curve in the direction sought with a large enough effect in the repeat runs; inconclusive = weak or mixed curves; inactive = no such curve, though single readings can be large; an effect the other way counts as inactive or inconclusive.

For `CC(C)Cc1ccccc1`, the Potency entry in [1], in assay [2], in assay [3], in assay [4], in assay [5] and in assay [6] was “inactive” in each case. Further, the Potency entry in assay [7] and in assay [8] was “inactive” each time.

Turning to `CCc1ccccc1O`, the Potency entry in assay [1], in assay [2], in assay [3], in assay [4], in assay [5] and in assay [7] was “inactive” in each case. Besides, the Potency result in assay [8] is “inactive”.

On to `OCCOCCOCCOCCO`, for which the Potency entry in [1], in assay [2], in [3], in assay [4], in assay [9] and in assay [5] was “inactive” each time. Further, the Potency result in [6], in assay [7] and in [8] was “inactive” throughout.

Regarding `Cc1cc(NS(=O)(=O)c2ccc(N)cc2)no1`, the Potency result in assay [1], in assay [2], in [3], in [4], in assay [9] and in assay [5] was “inactive” in each case. The Potency result in assay [7] and in assay [8] was “inactive” each time.

As to `C[C@@H](O)[C@H]1C(=O)N2C(C(=O)O)=C(S[C@@H]3CN[C@H](C(=O)N(C)C)C3)[C@H](C)[C@H]12`, the Potency entry in [1], in assay [2], in assay [3], in assay [4], in assay [9] and in assay [5] was “inactive” throughout. The Potency result in assay [6], in [7] and in [8] was “inactive” in each case.

On to `CCCCCCCCC`, for which the Potency result in [1], in assay [2], in [3], in [4], in [5] and in [6] was “inactive” throughout. The Potency result in assay [7] and in assay [8] was “inactive” in each case.

Regarding `Clc1ccc(Cl)c(Cl)c1Cl`, the Potency entry in assay [1], in assay [2], in [3], in assay [4], in [9] and in [5] was “inactive” in each case. The Potency entry in assay [6], in assay [7] and in [8] was “inactive” each time.

As for `C/C=C(C)/C=C/C=C(C)C`, the Potency entry in assay [1], in assay [2], in assay [3], in [4], in assay [9] and in assay [5] was “inactive” each time. Also, the Potency result in [6], in [7] and in assay [8] was “inactive” each time.

In the case of `C=C(C)C(=O)OCC(CC)(COC(=O)C(=C)C)COC(=O)C(=C)C`, the Potency result is “inactive and 42.9 µM (active)” in [1]; “inactive and 42.9 µM (active)” in assay [2]; “inactive and 42.9 µM (active)” in [3]; “inactive and 24.1 µM (active)” in assay [4]. Also, the Potency entry in assay [9], in [5], in [6] and in assay [8] was “inactive” each time.

With `O=C1CCCCC1`, the Potency entry in assay [1], in [2], in assay [3], in [4], in assay [5] and in [6] was “inactive” throughout. Further, the Potency entry in assay [7] and in [8] was “inactive” each time.

For the molecule `CCCCC(CC)COC(C)=O` (stereo not drawn), the Potency result in assay [1], in assay [2], in [3], in [4], in [5] and in [6] was “inactive” in each case. The Potency result in assay [7] and in assay [8] was “inactive” each time.

For `CC(C)n1c(/C=C/[C@@H](O)C[C@@H](O)CC(=O)O)c(-c2ccc(F)cc2)c2ccccc21`, the Potency entry in assay [1], in [2], in [4], in [9], in assay [5] and in [7] was “inactive” throughout. Besides, the Potency entry in assay [8] is “inactive”. The Potency in [3] was 4.36 µM (active) and 9.52 µM (active).

For the molecule `Oc1ccc2ccccc2c1`, the Potency entry in assay [1], in [2], in assay [3], in assay [4], in [9] and in [5] was “inactive” each time. The Potency entry in assay [7] and in assay [8] was “inactive” in each case.

For the molecule `OCC1CCCO1` (stereo not drawn), the Potency result in assay [1], in assay [2], in assay [3], in assay [4], in assay [9] and in assay [5] was “inactive” in each case. Also, the Potency entry in [7] and in [8] was “inactive” in each case.

On to `CC(C)(N=C=O)c1cccc(C(C)(C)N=C=O)c1`, for which the Potency result in assay [1], in assay [2], in [3], in assay [4], in assay [5] and in assay [6] was “inactive” throughout. Besides, the Potency result in assay [7] and in [8] was “inactive” throughout.

Turning to `CC1=CC[C@H]2C[C@@H]1C2(C)C`, the Potency result in assay [1], in assay [2], in [3], in assay [4], in assay [5] and in assay [6] was “inactive” each time. In addition, the Potency entry in assay [7] and in assay [8] was “inactive” in each case.

For the molecule `CCOC(=O)/C=C\C(=O)OCC`, the Potency result in assay [1], in assay [2], in assay [3], in [4], in [9] and in [5] was “inactive” each time. Besides, the Potency entry in assay [7] and in [8] was “inactive” in each case.

For `CN(CCOc1ccc(CC2SC(=O)NC2=O)cc1)c1ccccn1` (stereo not drawn), the Potency result in assay [1], in assay [2], in assay [3], in [4], in assay [5] and in assay [6] was “inactive” throughout. For the same molecule, the Potency entry in assay [7] and in assay [8] was “inactive” throughout.

Consider `CC#C[C@]1(O)CC[C@H]2[C@@H]3CCC4=CC(=O)CCC4=C3[C@@H](c3ccc(N(C)C)cc3)C[C@@]21C`, for which the Potency result in assay [1], in [2], in [3], in assay [4], in assay [9] and in [7] was “inactive” in each case. The Potency entry in assay [8] is “inactive”. Also, the Potency in assay [5] was 49 µM (active); in [6] it was 43.6 µM (active).

Consider `ClC1=C(Cl)C(Cl)(Cl)C(Cl)=C1Cl`, for which, in assay [1], the Potency was 17.5 µM (active) and 34.7 µM (active). The Potency result in assay [2], in [3], in assay [4], in [9], in [6] and in assay [7] was “inactive” throughout. Also, the Potency entry in assay [8] was “inactive”.

As for `Cc1ccc(C(=O)O)o1`, the Potency result in assay [1], in assay [2], in assay [3], in [4], in assay [5] and in [6] was “inactive” throughout. In addition, the Potency entry in [7] and in [8] was “inactive” throughout.

With `Cc1cc(O)c2c(c1)C(=O)c1cc(O)cc(O)c1C2=O`, the Potency entry in [1], in assay [2], in assay [3], in assay [4], in assay [9] and in assay [6] was “inactive” throughout. Also, the Potency entry in assay [7] and in assay [8] was “inactive” in each case.

For the molecule `COC(=O)c1ccccc1O`, the Potency entry in assay [1], in [2], in assay [3], in [4], in [9] and in assay [5] was “inactive” in each case. Further, the Potency entry in assay [6], in assay [7] and in [8] was “inactive” throughout.

For `Cc1ccc(C)c(C)c1`, the Potency entry in [1], in [2], in assay [3], in assay [4], in assay [5] and in [6] was “inactive” throughout. Further, the Potency result in assay [7] and in assay [8] was “inactive” in each case.

For the molecule `CCCCCCCCCCCCOCC1CO1` (stereo not drawn), the Potency entry in assay [1], in assay [2], in assay [3], in assay [4], in assay [9] and in [5] was “inactive” in each case. The Potency result in assay [7] and in assay [8] was “inactive” each time.

As for `O=C(O)c1cc(-c2ccccc2)nc2ccccc12`, the Potency entry in assay [1], in assay [2], in [3], in assay [4], in [5] and in [6] was “inactive” throughout. Further, the Potency entry in assay [7] and in assay [8] was “inactive” in each case.

In the case of `CCCCCCCCCC(=O)O`, the Potency entry in assay [1], in [2], in [3], in assay [4], in [9] and in assay [5] was “inactive” in each case. Besides, the Potency result in [6], in assay [7] and in assay [8] was “inactive” throughout.

`CC(=O)Nc1ccc(C(=O)O)cc1`: the Potency entry in assay [1], in assay [2], in [3], in [4], in assay [9] and in assay [5] was “inactive” throughout. Also, the Potency result in assay [6], in assay [7] and in [8] was “inactive” in each case.

Regarding `O=C1O[C@H](CO)[C@@H](O)[C@H](O)[C@H]1O`, the Potency result in [1], in assay [2], in assay [3], in assay [4], in [5] and in [6] was “inactive” throughout. Also, the Potency result in [7] and in [8] was “inactive” in each case.

In the case of `C=C1CC[C@H](O)CC1=C/C=C1\CCC[C@]2(C)[C@@H]([C@H](C)/C=C/[C@H](C)C(C)C)CC[C@@H]12`, the Potency result in assay [1], in assay [2], in assay [3], in assay [4], in assay [9] and in assay [7] was “inactive” in each case. In addition, the Potency entry in assay [8] is “inactive”. Also, the Potency in assay [5] was 43.6 µM (active).

Take `NCCNCCNCCNCCN`: the Potency entry in assay [1], in [2], in assay [3], in assay [4], in [9] and in assay [5] was “inactive” in each case. Moreover, the Potency result in [7] and in [8] was “inactive” in each case.

On to `CCCCCCCCCCC=CC1CC(=O)OC1=O` (stereo not drawn), for which the Potency entry in [1], in assay [2], in assay [3], in [4], in assay [9] and in assay [5] was “inactive” each time. Moreover, the Potency entry in assay [7] and in [8] was “inactive” in each case.

Take `O=C(Oc1ccccc1)c1ccc(O)cc1`: the Potency entry in [1], in assay [2], in assay [3], in assay [4], in [9] and in assay [5] was “inactive” in each case. Also, the Potency result in [6], in assay [7] and in assay [8] was “inactive” each time.

As for `NC(=O)/N=N/C(N)=O`, the Potency result in assay [1], in [2], in [3], in assay [4], in [9] and in assay [5] was “inactive” throughout. The Potency entry in [6], in [7] and in assay [8] was “inactive” each time.

Consider `CCCCC/C=C\C/C=C\CCCCCCCC(=O)OC`, for which the Potency entry in [1], in assay [2], in assay [3], in assay [4], in [5] and in assay [7] was “inactive” throughout. The Potency result in [8] is “inactive”.
